# FLuc modulator: firefly luciferase modulation, counter-screen for miR-21 project | P08659 | purified FLuc, Km substrates, luminescence inhibition | Potency, µM (highest dose often 57.5 µM), for the others: top-dose activity change, negative = inhibition, most hits filed as inhibitors | 6.9% of 360,000 active;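 also: plate controls were vehicle for no effect and reference inhibitor for full effect; nearly all actives have a fitted effect of over 55% in size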
# Target sequence (P08659 whole entry, looked up): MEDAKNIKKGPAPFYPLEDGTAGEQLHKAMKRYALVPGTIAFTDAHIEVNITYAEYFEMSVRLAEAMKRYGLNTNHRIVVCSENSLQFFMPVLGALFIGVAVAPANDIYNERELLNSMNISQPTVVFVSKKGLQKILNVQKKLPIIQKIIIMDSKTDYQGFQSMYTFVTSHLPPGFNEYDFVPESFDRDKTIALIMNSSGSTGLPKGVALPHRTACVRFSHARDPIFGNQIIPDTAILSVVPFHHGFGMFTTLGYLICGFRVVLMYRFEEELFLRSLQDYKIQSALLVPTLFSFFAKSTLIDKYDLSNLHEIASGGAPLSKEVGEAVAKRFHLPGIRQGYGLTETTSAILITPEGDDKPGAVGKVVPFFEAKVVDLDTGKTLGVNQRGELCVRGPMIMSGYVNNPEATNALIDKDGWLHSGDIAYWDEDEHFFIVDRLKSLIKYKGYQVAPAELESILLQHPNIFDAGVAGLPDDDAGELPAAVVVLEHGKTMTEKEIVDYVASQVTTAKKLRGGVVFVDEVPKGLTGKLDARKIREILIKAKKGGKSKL
#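 Purified P. pyralis luciferase (10nM final) with 10uM D-luciferin and 10uM ATP (Km levels) in 50mM Tris acetate pH 7.5, 10mM Mg acetate, 0.01% Tween-20, 0.05% BSA; qHTS 6-point titration, ~60 µM downward; luminescence read.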
# KinaseGlo FLuc: blocks Kinase-Glo luciferase, a counter-screen artifact. Q27757. AID 1379. Potency, µM (top dose mostly 38.3 µM), for inactives: at the highest dose activity change, negative = inhibition, actives largely listed as inhibitors. 0.28% of 200,000 active. Kinase-Glo luciferase, ATP luminescence, 8 min; also: % is scaled to controls: 0 for no effect and ±100 for the full control effect; nearly all actives have a fitted effect of over 60% in size
#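 Substrate mix (final 50 mM imidazole pH 7.2, 50 mM KCl, 7 mM MgCl2, 10 uM ATP, 0.01% Tween 20, 0.05% BSA) plus pin-tool compound, then Kinase-Glo detection mix; 8 min ambient, luminescence read.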
# ELG1 genotoxic: induces genotoxicity in HEK293T cells with luciferase-tagged ELG1; HEK293T ELG1-luciferase reporter, luminescence, 16 h; Potency, µM (doses to about 46 µM), inactives show at the highest dose activity change, positive = activation, usual class: activators; 1.3% of 330,000 active; also: % of control where 0% means no effect; nearly all actives have a fitted effect of over 60% in size
#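 HEK293T cells expressing luciferase-tagged ELG1 were treated with compound or DMSO for 16 hr at 37°C. Luciferase activity was then read after 30 min with ONE-Glo at room temperature; rising signal flags genetic stress.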
# NPC1 prom act: NPC1 promoter activation; Huh7 NPC1 promoter luciferase reporter, 24 h; Potency, µM (titrated, usually from 9.22 µM), inactives show at the highest dose activation, usual class: activators; 2.4% of 320,000 active; also: % of control where 0% means no effect; nearly all actives have a fitted effect of over 60% in size
#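 Stably transfected Huh7 (NPC1 promoter→luciferase), 1500 cells/well in Opti-MEM + 10% FBS, 2 h settle, then compound 24 h at 37 °C. Luminescence after 10 min with Amplite reagent.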
# Rab9 promoter act: activators of Rab9 promoter | Huh7 Rab9 promoter-luciferase reporter, luminescence, 24 h | Potency, µM (highest dose often 9.22 µM), for the others: top-dose activation, negative = inhibition, hits mostly activators | 2.8% of 320,000 active | AID 485297; also: % of control where 0% means no effect; nearly all actives have a fitted effect of over 60% in size
#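 Rab9 promoter-driven luciferase in stably transfected Huh7 cells; 1500 cells/well rested 2 h, exposed to compound in DMSO for 24 h at 37 °C, 5% CO2. Luminescence read 10 min after adding luciferase reagent at ambient temperature.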
# SMN2 splice enh: SMN2 splice variant enhancement; HEK293 SMN2-luciferase splicing reporter, luminescence, 30-36 h; Potency, µM (top dose mostly 46.1 µM), without a hit: at the top dose activity change, positive = activation, hits mostly activators; 2.8% of 210,000 active; AID 1458; also: % of control where 0% means no effect; nearly all actives have a fitted effect of over 55% in size
#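 HEK293 cells carry an SMN2 […]–luciferase reporter in which exon 7 inclusion puts luciferase in frame. Cells were plated 10-12 h before compound addition, then incubated 30-36 h at 37C. ONE-Glo luminescence was read; sodium butyrate at 4.5 mM final served as control.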
# Active calls of the source: *; ? = inconclusive; nt = not tested or not shown; [ ] = another dose, or the depositor's remark. Most compounds without a hit are left out; they make up all but 7.3% or so of the library. Calls follow the shape of the dose curve; as a rule, active = well fitted curve in the direction sought with a large enough effect; inconclusive = small, poorly fitted or top-dose-only effect, or another doubt; inactive = no such curve, though single readings can be large; an effect the other way counts as inactive or inconclusive. Potency is read from the fitted curve at half-maximal effect.
SMILES,FLuc modulator,KinaseGlo FLuc,ELG1 genotoxic,NPC1 prom act,Rab9 promoter act,SMN2 splice enh
Cc1cc(C)nc(N/N=C/c2cccc3ccccc23)n1,12µM*,-1.7%,8.6%,14.7%,-2.5%,25.5%
COc1ccc(Cl)cc1N(C(C)C(=O)O)S(C)(=O)=O (stereo not given),0.6%,2.1%,-0.3%,1.3%,0.4%,-3.8%
Cn1cccc1C(=O)OCc1csc(-c2ccccc2)n1,0.675µM*,?,?,2.51µM*,1.12µM*,11.2µM*
Nc1ccc(-c2nc3ccc(C(=O)O)cc3s2)cc1,0.213µM*,-14.7%,?,-38.9%,-43.0%,nt
C=CCOc1ccc(/C=C(\C#N)C(=O)Nc2ccccn2)cc1,2.13µM*,nt,-0.9%[9.26 µM],0.8%,4.3%,nt
CNC(=O)CSc1nc(N)c2c3c(sc2n1)CCC3,?,-6.1%,?,-1.4%,0.5%,-12.6%
CN(CC(=O)Nc1ccc2c(c1)CCC2)CC(=O)Nc1ccccc1Br,-10.3%,-0.4%,-3.8%,-5.7%,-2.4%,-19.6%
COc1cc(-c2c(C(C)=O)c(C)nc3c2C(=O)c2ccccc2-3)cc(OC)c1OC,0.9%,nt,0.0%,-0.8%,1.1%,nt
Cc1ccc(OCCn2cnc3ccccc3c2=O)c([N+](=O)[O-])c1,?,-4.0%,?,2.82µM*,1.78µM*,15.8µM*
Clc1ccccc1-c1nc2ccccc2[nH]1,8.49µM*,nt,?,2.82µM*,2µM*,nt
CCc1ccc(OCc2nnc(SCC(=O)NC3CCCCC3)o2)cc1,10.7µM*,nt,1.7%,-0.6%,1.3%,nt
O=C1C(Cl)=C(NCC2CCCO2)C(=O)N1c1ccccc1 (stereo not given),-15.4%,nt,-2.3%,1.3%,13.3%,nt
CC(C)Oc1cccc(C(=O)Nc2ccccc2N2CCOCC2)c1,?,22.0%,-4.1%,-2.2%,8.4%,-3.8%
CC(=O)c1cccc(NC(=O)c2ccc(NS(=O)(=O)c3c(C)noc3C)cc2)c1,4.3%,-3.5%,5.4%,-0.4%,4.8%,12.1%
O=C(Nc1ccccc1-c1nc2ccccc2s1)c1ccc(F)cc1,-1.3%,nt,nt,nt,nt,-17.9%
C=CCc1ccc(OCC(O)CO)c(OC)c1 (stereo not given),-10.9%,19.6%,7.5%,13.4%,4.6%,-22.9%
O=C(Nc1ccc(Cl)cc1)c1ccc2ncsc2c1,12µM*,nt,?,2.82µM*,3.55µM*,nt
CC(=O)N[C@H]1C(O)O[C@H](CO)[C@@H](O)[C@@H]1O (stereo not given in full),-0.1%,nt,5.1%,-0.6%,0.3%,nt
CCOC(=O)c1nc(N/N=C/c2ccccc2)sc1Br,7.57µM*,nt,1.5%,20.6%,20.1%,nt
Cc1cccc(C(=O)NN/C=C/C(=O)c2ccccc2)c1,-18.0%,nt,1.9%,-4.4%,-3.5%,nt
O=C(O)CCC(=O)Nc1cccc(-c2nnc(-c3ccccc3)o2)c1,21.3µM*,nt,11.0%,2.8%,-2.4%,nt
CCOC(=O)C(=O)Nc1sc(C(=O)N2CCOCC2)c(C)c1C#N,-1.1%,-2.0%,4.8%,-4.7%,-5.4%,nt
Cc1cccc(OCCSc2nc(-c3cccs3)nc3cc(=O)[nH]n23)c1,15.1µM*,nt,nt,nt,nt,nt
CN=C1SC(CC(=O)Nc2ccc(N3CCOCC3)cc2)C(=O)N1C (stereo not given),-5.2%,3.3%,-0.2%,1.7%,4.4%,12.4%
CN1CCN(c2ccc(NC(=O)c3ccc([N+](=O)[O-])o3)cc2Cl)CC1,9.53µM*,nt,?,?,?,nt
SMILES,FLuc modulator,KinaseGlo FLuc,ELG1 genotoxic,NPC1 prom act,Rab9 promoter act,SMN2 splice enh
Cc1cc(OC(=O)c2ccccc2Cl)cc(=O)n1C,15.1µM*,-6.0%,-1.2%,-1.5%,-2.2%,13.0%
COc1ccccc1C(=O)NC(C)C(c1cccs1)N1CCOCC1 (stereo not given),0.5%,3.6%,-1.2%,-5.8%,-0.6%,-5.6%
CCOC(=O)c1[nH]c2cc(OC)c(OC)cc2c1NC(=O)CN1CCN(C)CC1,-0.7%,-0.4%,20.6µM*,-4.4%,-2.9%,nt
Cc1cccc(-c2nc3cc(NC(=O)C4CCCO4)ccc3o2)c1 (stereo not given),0.849µM*,?,1.16µM*,0.316µM*,0.282µM*,1µM*
O=C1NC(=Nc2ccccc2)S/C1=C\c1cccs1,12µM*,nt,?,3.16µM*,3.16µM*,nt
O=C(COC(=O)CCN1C(=O)/C(=C\C=C\c2ccccc2)SC1=S)Nc1cc(F)ccc1F,13.5µM*,-0.5%,3.4%,-1.7%,-7.3%,-13.9%
NC(=O)c1c(NC(=O)c2cc(-c3ccc(F)cc3)on2)sc2c1CCCC2,-18.1%,nt,nt,nt,nt,3.6%
COc1cccc(C(=O)N/N=C(/CCC(=O)O)c2ccccc2)c1,?,-1.5%,5.9%,-1.6%,0.4%,11.8%
O=C1NC(=O)/C(=C/c2ccc(O)cc2)S1,15.1µM*,3.7%,?,29.8%,?,nt
CCOc1ccc(S(=O)(=O)NCCC(=O)N(C)Cc2cccs2)cc1,0.3%,nt,1.1%,-3.3%,1.4%,nt
CC(=O)Nc1cccc(-c2nc3ccccc3o2)c1,19µM*,nt,?,27.8%,29.7%,nt
COc1ccc(C)cc1NC(=O)c1cc2ccccc2o1,15.1µM*,-2.6%,7.5%,4.6%,-0.8%,16.8%
Cc1cccc(NC(=O)C2=C(O)c3ccccc3N(C)S2(=O)=O)c1,16.9µM*,2.5%,-2.2%,0.6%,0.6%,14.0%
CCCCC(CC)c1nnc(NC(=O)c2cccs2)s1 (stereo not given),?,2.2%,-7.6%,-6.3%,-10.9%,nt
Cc1ccccc1NC(=O)C1CCCN(c2nnc(N3CCCC3=O)s2)C1 (stereo not given),5.4%,nt,5.3%,-2.4%,3.2%,nt
O=C1CC(=Nc2ccccc2)NN1c1ccccc1,16.9µM*,1.9%,-6.1%,-0.6%,1.4%,-2.2%
CCOc1cc(/C=N/n2c(C)nc3sc(C)c(C)c3c2=O)ccc1O,-2.8%,-5.1%,1.6%,-0.1%,-2.6%,nt
Cc1cc2c(cc1NC(=O)c1ccccc1Cl)n(C)c(=O)c(=O)n2C,-1.7%,nt,nt,nt,nt,nt
COc1cccc(Oc2cc(NN3CCCCC3)c([N+](=O)[O-])cc2[N+](=O)[O-])c1OC,0.3%,nt,4.9%,0.1%,2.7%,nt
Cn1c(=O)cc(OCCCC(=O)NC2CCCC2)c2ccccc21,0.7%,-0.3%,?,-2.7%,-2.4%,15.8µM*
c1ccc(CSc2ccc(-c3cccnc3)nn2)cc1,21.3µM*,-3.3%,13.0%,?,?,?
CN=C(Cc1ccccc1)C1=C(O)CC(C)(C)CC1=O,-3.9%,3.3%,-0.2%,0.2%,-0.5%,-6.6%
Cc1ccc(NC(=O)NC(=O)COc2c(F)c(F)cc(F)c2F)c(C)c1,nt,nt,-2.6%,nt,nt,nt
Cc1cc(OCCn2cnc3ccccc3c2=O)ccc1[N+](=O)[O-],0.0%,-3.0%,9.7%,1.4%,3.5%,-19.5%
Cc1ccc(-c2csc(C(C#N)=C3CCCC3)n2)cc1,2.69µM*,-3.6%,?,3.16µM*,4.47µM*,17.8µM*
CC1CC(C)CN(CC(=O)Nc2ccc3c(c2)OCCO3)C1 (stereo not given),15.1µM*,-7.1%,?,?,?,-32.0%
